Consider 40 compounds from PubChem BioAssay (NCI).

The panel holds about 83,000 compounds, 20% with a hit somewhere; the sample as a whole holds those more often.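 Cells were grown in 96-well plates and exposed to the test compound at a single concentration for 48 hours; results are reported as percent growth, with values below 10 considered active.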 Calls of active or inactive are those of the source.

This assay concerns HL-60(TB) leukemia. In words: NCI-60 one-dose screen, 48 h (100 = growth as untreated, 0 = no growth, -100 = all killed). The following applies: 10 µM unless noted.
For the compound `O=C1/C(=C/c2ccccc2Br)COc2ccc(O)cc21`, the growth was 17.1% (inactive).

For the compound `Nc1ccc(-c2cc3c(NCc4ccccc4)ncnc3s2)cc1`, the growth is 85.5% (inactive).

Take `COC1(OC)C2(Cl)CCC1(Cl)C(Cl)=C2Cl`: the growth was 139% (inactive).

`CC(=S)NC(=O)C(=O)/C=C1/NC(=O)C(=O)S1`: the growth was 104% (inactive).

As to `O=C(/C=C/c1cn(-c2ccccc2)nc1-c1ccccc1)CCC(=O)NO`, the growth is 98.3% (inactive).

In the case of `CN1C(=O)/C(=C2\SC(=Nc3ccccc3)N(Nc3ccccc3)C2=O)c2ccccc21`, the growth is 108% (inactive).

As to `O=C1C(Cl)=C(SC2=NCCN2)C(=O)c2ccccc21`, the growth was 81.4% (inactive).

`COc1cc2nc(Cl)nc(Nc3cccc(C(=O)/C=C/c4ccc(Cl)cc4)c3)c2cc1OC`: the growth was 51.7% (inactive).

For `Cc1cc(-c2ccccc2)cc(C)n1`, the growth was 104% (inactive).

For `CCCCCCCCCCCCNC(=S)N/N=C/c1ccc(Cl)c(Cl)c1`, the growth is 116% (inactive).

For the compound `Cc1ccc(S(=O)(=O)OCC(=O)Nc2ccc(C(=O)O)c(O)c2)cc1`, the growth was 60.4% (inactive).

Take `C=CCSc1nnc(-c2ccc(C(C)(C)C)cc2)n1-c1cccc(C(F)(F)F)c1`: the growth is 5.96% (active).

With `O=C1COc2ccccc2C(=O)N1CCCCNc1ccccc1`, the growth was -36.5% (active).

As to `O=C(COc1cccc(/C=C2\CSc3ccc(Cl)cc3C2=O)c1)c1ccc(Cl)cc1`, the growth was 79.2% (inactive).

As to `Cn1ccc2c3c(ccc21)CC3=O`, the growth is 113% (inactive).

Take `CCCCC1COc2cccc3c2N1C=C/C3=C\C(=O)N(C)c1ccccc1` (stereo not given): the growth was 9.39% (active).

Regarding `Nc1nnc(CSc2nnc3n(Cc4ccccc4)c(=O)c4c5c(sc4n23)CCCC5)s1`, the growth is 76.9% (inactive).

`O=C(OCCCCOC(=O)n1cnc2ccccc21)n1cnc2ccccc21`: the growth is 104% (inactive).

`Cc1ccc2nc(Cl)c(-c3nc4ccccc4o3)cc2c1`: the growth is 94.4% (inactive).

For the compound `NC1=NN=C2N(N)C(=O)c3cnn(-c4ccccc4)c3N2c2nc(-c3ccccc3)cc(-c3ccccc3)c21`, the growth was 105% (inactive).

`Cc1ccc(C(=O)c2ccc(CC(=O)N/N=C/c3cccc(O)c3O)n2C)cc1`: the growth was 4.13% (active).

For `Cc1c2c(cc[n+]1Cc1ccccc1)c1ccc(OCC3CCCCC3)cc1n2CC1CCCCC1`, the growth was -53.4% (active).

As for `COC(=O)C1CCCN1C(=O)[C@@H]1CCCN1C(=O)[C@H](Cc1c[nH]c2ccccc12)NC(=S)Nc1cc(C(F)(F)F)cc(C(F)(F)F)c1` (stereo not given in full), the growth was -43.8% (active).

On to `N=C(N)c1ccc(-c2ccc(-c3ccccc3)s2)nc1`, for which the growth was 16.6% (inactive).

For the compound `O=C(N=Nc1c(O)[nH]c2ccccc12)Nc1ccc(F)cc1`, the growth was 94.5% (inactive).

For `O=c1cc(-c2ccccc2)nc2cc(-c3ccco3)[nH]n12`, the growth is 82.7% (inactive).

In the case of `Cc1c2cccnc2c(C)c2c1c1cc(CO)ccc1n2C`, the growth was 31% (inactive).

Turning to `C=CC(=O)Nc1cc2c(Nc3ccc(F)c(Cl)c3)ncnc2cc1C#CC(C)(C)N1CCN(C)CC1`, the growth was -47.6% (active).

Consider `COc1ccc(C(c2cc(OC)c(OC)c(OC)c2)N2CCCCC2)cc1` (stereo not given), for which the growth is 4.36% (active).

`COc1ccc(/C(=C\c2cc(OC)c(OC)c(OC)c2)C(=O)N2CCCNCC2)cc1`: the growth is 96.4% (inactive).

As for `O=C(NCCN1CCOCC1)c1cncnc1Nc1ccc2c(ccn2Cc2ccccn2)c1`, the growth was 99.7% (inactive).

As for `CCOC(=O)c1c(C(F)(F)F)n([O-])c2ccc(Cl)cc2[n+]1=O`, the growth is -65.2% (active).

In the case of `Cc1cc(C)n(C(=O)CSc2nc3sc4c(c3c(=O)n2-c2ccccc2)CCCCC4)n1`, the growth was 107% (inactive).

Consider `O=c1c2cccc(F)c2sc2c(N3CCNCC3)nc3ccccc3c12`, for which the growth is 30.9% (inactive).

For `CC(=O)N(C)c1ccc(Nc2ccc(Nc3ccc(N(C)C(C)=O)cc3)c3c2C(=O)c2ccccc2C3=O)cc1`, the growth was 77% (inactive).

Turning to `COC(=O)c1c2c(c(C)[n+]([O-])c1C)C(=O)C=C(NCc1ccc(OC)cc1)C2=O`, the growth is -30.5% (active).

In the case of `Cc1cc(Cl)c2c(N(C)C)cccc2n1`, the growth was 97.3% (inactive).

In the case of `O=C(CSc1nc2ccc([N+](=O)[O-])cc2[nH]1)Nc1ccc(Br)cc1`, the growth is 39.4% (inactive).

`CCOC(=O)CSCCC#N`: the growth is 118% (inactive).

Turning to `CC(C)(C)c1ccc(/C=C/C(=O)Nc2ccc(O)cc2)cc1`, the growth is -12.6% (active).
